TDP1 block = qHTS Assay for Inhibitors of Tyrosyl-DNA Phosphodiesterase (TDP1) | recombinant TDP1, AlphaScreen DNA substrate cleavage | actives 0.28% (n = 350,000) | Potency, µM (doses to about 130 µM), without a hit: at the top dose activity change, negative = inhibition, hits mostly inhibitors | Tyrosyl-DNA phosphodiesterase 1 (Homo sapiens), Q9NUW8; note: % is set by controls: 0 for no effect and ±100 for the full control effect; nearly all actives have a fitted effect of over 40% in size
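Steps: enzyme plus compound, 15 min RT; add biotin/phosphotyrosine-FITC oligonucleotide (15 nM final), react 5 min; add donor/acceptor beads (10 ug/ml final), 10 min; read AlphaScreen. Tdp1 at 1 nM final.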
TDP1 cell CPT = qHTS for Inhibitors of human tyrosyl-DNA phosphodiesterase 1 (TDP1): qHTS in cells in presence of CPT. chicken DT40 Tdp1-/-;hTDP1 cells + 20 nM CPT, ATP luminescence, 48 h. Potency, µM (titrated, usually from 46.2 µM), for inactives: at the top dose activity change, negative = growth inhibition, most hits filed as inhibitors. AID 686979, 2013. actives 12% (n = 420,000); note: % is set by controls: 0 for no effect and ±100 for the full control effect; nearly all actives have a fitted effect of over 55% in size
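Chicken DT40 Tdp1-/- cells complemented with human TDP1, 400 cells/well, exposed to compounds plus 20 nM camptothecin for at least 48 h at 37 C; viability read as ATP content by CellTiter-Glo luminescence.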
TDP1 cell noCPT = qHTS for Inhibitors of human tyrosyl-DNA phosphodiesterase 1 (TDP1): qHTS in cells in absence of CPT. actives 15% (n = 420,000). DT40 Tdp1-/- hTDP1 cells, no CPT, ATP luminescence, 48 h. Potency, µM (doses to about 46.2 µM), inactives show top-dose activity change, negative = growth inhibition, usual class: inhibitors. AID 686978, 2013; note: % is set by controls: 0 for no effect and ±100 for the full control effect; nearly all actives have a fitted effect of over 55% in size
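Compound effects on proliferation are scored in DT40 Tdp1-/-;hTDP1 cells in the absence of CPT. ATP levels (CellTiter-Glo luminescence) are recorded after a ≥48 hr, 37 °C incubation.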
ClpP mod = qHTS Assay for Activators of ClpP. purified B. subtilis ClpP, FRET peptide cleavage, 20 min. Potency, µM (doses to about 57.5 µM), for inactives: at the highest dose activity change, negative = active. actives 1.9% (n = 340,000). AID 651965, 2013; active = well fitted falling curve with a large enough effect; inconclusive = small, poorly fitted or top-dose-only effect; inactive = no such curve, though single readings can be large or run the other way; note: the source files actives as falling curves though it sought activators and does not explain the sign; nearly all actives have a fitted effect of over 65% in size
Target sequence (P80244 whole entry, looked up): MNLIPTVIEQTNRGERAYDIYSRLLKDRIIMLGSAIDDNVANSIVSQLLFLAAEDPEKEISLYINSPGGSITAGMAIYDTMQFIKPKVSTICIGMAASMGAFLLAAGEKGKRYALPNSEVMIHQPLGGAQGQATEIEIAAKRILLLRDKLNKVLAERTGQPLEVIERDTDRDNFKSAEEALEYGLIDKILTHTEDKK
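ClpP 10 microg/mL final, pH 8 Tris/KCl buffer with BSA, glycerol, Tween-20; compound pinned in; FRET-FV substrate; RT 20 min; Ex320/Em430; ΔFRET vs ADEP 5.8 microM, DMSO, no enzyme.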
Starred values were filed as active, the others as inactive; u = inconclusive; x = no result given; ! = not confirmed by another sample; [ ] = remark or other dose. Compounds with a hit are over-represented: about 17% of the library has one in this group of screens. Unless noted, calls come from the whole dose curve; as a rule, active = well fitted curve in the direction sought with a large enough effect; inconclusive = small, poorly fitted or top-dose-only effect, or another doubt; inactive = no such curve, though single readings can be large; an effect the other way counts as inactive or inconclusive. Potency is the fitted concentration of half-maximal effect.

SMILES	TDP1 block	TDP1 cell CPT	TDP1 cell noCPT	ClpP mod
CCC(=O)N1CCN(c2cc3c(cc2F)c(=O)c(C(=O)O)cn3CC)CC1	x	-14%	-12%	x
COCCNC(=O)C1(C)CCCN(Cc2ccc(-n3ccnc3)cc2)C1 (configuration not stated)	x	2%	0%	0%
Cn1ncc2c(NCc3ccco3)ncnc21	x	-23%	-1%	-2%
Cc1ccc(N2CCN(C(=O)c3cc(-c4ccc(F)cc4)[nH]c3C)CC2C)cc1 (configuration not stated)	x	u	21µM*	u
O=S(=O)(c1ccc(Br)cc1F)N1CCC(O)CC1	x	3%	-9%	0%
CC(C)(C)c1nn2cnnc2n(/N=C/c2ccccc2)c1=O	-5%	-24%	-21%	-1%
COc1ccc(NC(=O)C2CCN(S(=O)(=O)c3ccc4c(c3)CC(C)N4C(C)=O)CC2)cc1OC (configuration not stated)	3%	u	u	-1%
CC1(C)Cc2cccc(OCC(=O)NCc3cccs3)c2O1	9%	-21%	-21%	-30%
CCOc1ccc(OCCNC(=O)c2cc(C3CC3)nc3c2cnn3C(C)C)cc1	-6%	16µM*	5.2µM*	-8%
COc1ccc(CC(N)c2csc(Nc3ncccn3)n2)cc1 (configuration not stated)	x	4.6µM*	6.5µM*	3%
COc1ccc(CN2CCN(Cc3ccc(C(F)(F)F)cc3)CC2)c(OC)c1	x	21µM*	15µM*	-1%
Cc1cc(C)nc(SCc2cn3ccccc3n2)n1	x	4%	3%	-2%
O=C(NCc1cccc(C(F)(F)F)c1)c1cccc(S(=O)(=O)NCc2ccccc2)c1	3%	u	23µM*	1%
COc1cccc(C(=O)Nc2ncc3c(n2)CC(c2ccc(OC)cc2OC)CC3=O)c1 (configuration not stated)	5%	2.9µM*	4.1µM*	-2%
O=C(Cc1ccc(Cl)cc1)NCCc1c[nH]c2ccccc12	x	18µM*	u	0%
CCOC(=O)c1c(NC(=O)Nc2cccc(Cl)c2)sc(C)c1C	2%	-5%	u	-7%
C[C@H](CO)N1C[C@H](C)[C@@H](CN(C)Cc2ccc3c(c2)OCO3)Oc2ccc(NS(C)(=O)=O)cc2C1=O	1%	-5%	5%	-2%
CCC(=O)Oc1ccc2oc(=O)cc(C)c2c1	0%	-7%	2%	-6%
COc1cccc(C(=O)NC2CCCC2)c1	8%	-2%	-9%	x
COc1cc2c(cc1OC)CN(C(=O)c1cc3ccccc3oc1=O)CC2	3%	10µM*	12µM*	1%
CCN(CC)c1ccc(/C=N/NC(=O)Cc2nnc(NC(=O)Nc3ccccc3)s2)cc1	-1%	u	21µM*	x
Cc1ccc(-c2noc(/C=C/c3ccccc3)n2)cc1	u	-29%	-12%	-8%
O=[N+]([O-])c1nn(-c2ccc3c(c2)OCCO3)n(O)c1=NCCCO	1%	15µM*	21µM*	1%
O=C(C1CCN(Cc2ccccc2O)CC1)N1CCN(Cc2ccc3c(c2)OCO3)CC1	3%	-1%	1%	-5%
O=[N+]([O-])c1cccc(Cl)c1NCCNc1ncc(C(F)(F)F)cc1Cl	7%	u	u	1%
SMILES	TDP1 block	TDP1 cell CPT	TDP1 cell noCPT	ClpP mod
Cc1ccc(-n2nc(-c3ccccc3)cc2Nc2ccccc2N)cc1	5%	-9%	-16%	0%
O=C(NCCN1CCOCC1)c1ccc(NS(=O)(=O)c2cccc([N+](=O)[O-])c2)cc1	9%[0.505 µM]	-2%	17%	-4%
Oc1c(C(c2ccccc2)N2CCOCC2)sc2nc(-c3ccco3)nn12 (configuration not stated)	-3%	-1%	-10%	0%
CC(=O)c1sc(NCCOc2ccc(C)cc2)nc1C	0%	u	15µM*	1%
CCN(C(=O)CSc1ccc(S(=O)(=O)N2CCOCC2)cn1)c1ccccc1	0%[56.1 µM]	u	16µM*	0%
Cc1cc(C)cc(-n2c(C)c3c(C)nnc(C)c3c2C)c1	8%	8.2µM*	7.3µM*	-13%
CCOC(=O)C1=CNS(=O)(=O)NC1CCc1ccccc1 (configuration not stated)	1%[56.1 µM]	u	23µM*	-5%
CN(C)c1ccc(/C=C/c2ccncc2)cc1	2%	-2%	26µM*!	-2%
Cn1cc(C(=O)N2CCN(c3cccc(C(F)(F)F)c3)CC2)c2c3ccccc3n(C)c2c1=O	6%	23µM*	16µM*	4%
CCCCCOC(=O)c1ccc(Nc2nc(C(=O)OCC)nc3ccccc23)cc1	x	3.3µM*	1.3µM*	-4%
Cc1nn(C)c(C(=O)NNC(=S)NCC(C)C)c1Cl	0%	u	u	8.9µM*
CSc1ccc(C2NC(=O)c3ccccc3N2)cc1 (configuration not stated)	x	10µM*	16µM*	x
CCOC(=O)c1nc(Nc2ccc(C(=O)OCC(C)C)cc2)c2ccccc2n1	x	6.5µM*	6.5µM*	5%
COc1ccc(Br)cc1CN1CCN(C(=O)c2ccc(F)cc2)CC1	-9%	u	21µM*	x
S=C(Nc1cccc(Cl)c1)Nc1ccccc1Oc1ccccc1	5%	u	21µM*	2%
O=C(Nc1ccc(NC(=O)c2sc3ccccc3c2Cl)cc1)c1ccco1	5%	-19%	u	-2%
COc1ccc(N(C(=O)c2cccc(C)c2)S(=O)(=O)c2ccc(Cl)cc2)cc1	6%[12.3 µM]	18µM*	u	-2%
COc1ccccc1NC(=O)C1=C(C)Nc2nc(SCc3ccc(Cl)cc3)nn2C1c1ccccc1Cl (configuration not stated)	5%	u	u	u
C/C(=N/NC(=O)c1ccncc1)c1ccc(NC(=O)c2ccccc2)cc1	x	-23%	-23%	0%
NC1=NCC2c3ccccc3Cc3ccccc3N12 (configuration not stated)	11%	u	24µM*	x
